# Data: PubChem BioAssay (NCATS)
# Inconclusive results are not listed. A number with no mark means an inactive call. The call rests on the fitted dose curve; in most records, active means well fitted cell-killing curve with a large enough effect; inconclusive means small, poorly fitted or top-dose-only effect; inactive means flat fitted curve, though single readings scatter.
# Assay: qHTS of pediatric cancer cell lines to identify multiple opportunities for drug repurposing: Primary screen for control Hh wild type fibroblast cells (AID 1347106);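 further: a drop in luminescence marks cytotoxicity and a rise apparent proliferation; nearly all actives have a fitted effect of over 55% in size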
# Conditions: Hh wild-type fibroblast viability, CellTiter-Glo luminescence, 48 h; series mostly up to 46 µM; activity change, negative = cytotoxic: at the top concentration
# From the text: Drug repurposing or repositioning has been offered as a strategy for drug development in oncology programs. This approach has special potential for childhood cancers and other rare or orphan diseases, where the expected return on new drug development has been a disincentive to pharmaceuticals.
# In this project we exploit the poly-pharmacology of drugs to discover new indications via phenotypic screening of a panel of 19 well-characterized cell lines derived from solid tumors seen in children and adolescents. The goal is to identify approved drugs with previously unrecognized anticancer properties that has the potential to reveal new mechanisms and biological processes involved in carcinogenesis or drug resistance. We employed a titration-based paradigm (quantitative high-throughput screening or qHTS), where all compounds were tested at multiple concentrations for their effect on cell viability. Concentration-response curves (CRCs) were derived directly from the primary screen, and both potency and efficacy values were used to identify compounds with robust bioactivity profiles. We screened the NIH Chemical Genomics Center (NCGC) Pharmaceutical Collection (NPC) and Mechanism Interrogation Plate (MIPE) small molecule collections of approved and investigational compounds against these cell lines; and measured metabolically active cells after 48 hours of compound treatment as a proxy for cell viability.
# Assay Submitter: Nathalia J. Martinez, National Center for Advancing Translational Sciences, National Institutes of Health, Rockville, MD, USA; email: natalia.martinez@nih.gov
# [1] Shen, M et al. Quantitative high-throughput phenotypic screening of pediatric cancer cell lines identifies multiple opportunities for drug repurposing. Oncotarget 2017 Dec 19;9(4):4758-4772. PMID 29435139.
# The cells were obtained from University of North Carolina (UNC), Pediatric Preclinical Testing Program (PPT), and Coriell Institute (CI).
# qHTS cell viability assay:
# Cells were assayed in growth media at a density of 500-1,000 cells/well. Five microliters of cells were dispensed into 1,536-well, white, solid-bottom, TC-treated plates (Greiner Bio One) using a multidrop dispenser and incubated at 37 degrees C, 5% CO2, under a humidified atmosphere for 5 hours. Twenty-three nanoliters of compounds and controls (neutral control DMSO or positive control bortezomib at final concentration of 2.3 µM) were subsequently transferred by Kalypsys pintool. For primary screens, the MIPE collection was tested at 11-point dilutions (final concentrations range from 0.78 nM to 46 µM) and the NPC collection at 8-point dilutions (final concentrations range from 0.59 nM to 46 µM). Compounds tested in follow-up screens were assayed at 11-point dilutions. Cells were incubated for 48 hours, followed by addition of 3 µL of CellTiter-Glo (Promega). After a 15 min incubation at room temperature, samples were analyzed for luminescence intensity using a ViewLux High-throughput CCD imager equipped with clear filters.
# On the % scale 0 is the no-effect control and ±100 the full control effect.
row,SMILES,"activity change, negative = cytotoxic"
1,Cc1ncc(COP(=O)(O)O)c(C=O)c1O,-1.58%
2,CN1[C@@H]2CC[C@H]1CC(OC(=O)C(O)c1ccccc1)C2 (stereo not given in full),1.33%
3,COc1ccc(S(=O)(=O)Nc2nnc(CC(C)C)s2)cc1,-12.4%
4,O=C(O)CC(O)C(=O)O (stereo not given),9.87%
5,CC(=O)NC(Cc1ccccc1)C(=O)O (stereo not given),-5.79%
6,CC(=O)Nc1ccc(/C=N/NC(N)=S)cc1,9.99%
7,CNCCCC1c2ccccc2C=Cc2ccccc21,-3.17%
8,Cc1cccc(C)c1NC(=O)CN(CC(=O)O)CC(=O)O,2.05%
9,CCN(CC)CCNC(=O)c1cc(Cl)c(N)cc1OC,11.2%
10,CCCCN(CCCC)CCCOC(=O)c1ccc(N)cc1,6.5%
11,CC1=C(/C=C/C(C)=C/C=C/C(C)=C/C(=O)O)C(C)(C)CCC1,-0.761%
12,CCN(CC)C(=O)Nc1ccc(OCC(O)CNC(C)(C)C)c(C(C)=O)c1 (stereo not given),6.96%
13,Cc1c(O)cccc1C(=O)N[C@@H](CSc1ccccc1)[C@H](O)CN1C[C@H]2CCCC[C@H]2C[C@H]1C(=O)NC(C)(C)C,-1.42%
14,O=S(=O)(O)c1cc(I)c(O)c2ncccc12,9.58%
15,N[C@H]1C(O)O[C@H](CO)[C@@H](O)[C@@H]1O (stereo not given in full),12.2%
16,CC1(C)CO[C@@H](CC(=O)O)CN1,6.23%
17,CCCOC(=O)c1ccccc1,5.6%
18,COCCOC(=O)C1=C(C)NC(C)=C(C(=O)OC/C=C/c2ccccc2)C1c1cccc([N+](=O)[O-])c1 (stereo not given),17%
19,OC[C@H]1O[C@@H](O[C@@H]2[C@@H](CO)O[C@](O)(CO)[C@H]2O)[C@H](O)[C@@H](O)[C@H]1O,7.05%
20,CCCCOC(=O)c1ccc(O)cc1,-3.4%

row,SMILES,"activity change, negative = cytotoxic"
1,C[C@]12CC[C@@H]3c4ccc(O)cc4CC[C@H]3[C@@H]1CCC2=O,12%
2,CCCn1cnc2c1c(=O)n(CCCCC(C)=O)c(=O)n2C,-2.25%
3,Oc1ccc(C(O)CNCCCCCCNCC(O)c2ccc(O)c(O)c2)cc1O (stereo not given),1.11%
4,Nc1ncnc2c1ncn2[C@@H]1O[C@H](CO)[C@@H](O)[C@H]1O,6.92%
5,CC(=O)Oc1ccc(C2(c3ccc(OC(C)=O)cc3)C(=O)Nc3ccccc32)cc1,-17.4%
6,CCCCN1CCCC[C@H]1C(=O)Nc1c(C)cccc1C,-2.79%
7,O=C1NC(=O)[C@@]2(CCOc3ccc(F)cc32)N1,9.51%
8,CC(O)COc1ccccc1 (stereo not given),2.76%
9,NC(=O)NC(=O)Cc1ccccc1,-1.29%
10,CC(C)(C)NCC(O)COc1ccc(NC(=O)NC2CCCCC2)cc1 (stereo not given),0.498%
11,NC(=O)c1ncn([C@@H]2O[C@H](CO)[C@@H](O)[C@H]2O)c1N,-5.11%
12,C[C@](N)(Cc1ccc(O)cc1)C(=O)O,5.39% [at 4.84 µM]
13,Cc1cc(O)cc2c1O[C@](C)(CCC[C@H](C)CCC[C@H](C)CCCC(C)C)CC2,-2.24%
14,CC(C)(C)C(=O)C(Oc1ccc(Cl)cc1)n1ccnc1 (stereo not given),16.9%
15,C[C@@H]1CCN(C(=O)[C@H](CCCN=C(N)N)NS(=O)(=O)c2cccc3c2NC[C@H](C)C3)[C@@H](C(=O)O)C1,6.53%
16,COc1cc(C(=O)N2CCOCC2)cc(OC)c1OC,8.54%
17,CC1=C(C/C=C(\C)CCC[C@H](C)CCC[C@H](C)CCCC(C)C)C(=O)c2ccccc2C1=O,-3.74%
18,CC1(C)[C@@H]2CC[C@@]1(C)C(=O)C2,1.32%
19,Nc1ccc(S(=O)(=O)Nc2ccccc2)cc1,3.97%
20,CC(=O)c1ccc2c(c1)N(CCCN(C)C)c1ccccc1S2,-9.28%
